# Potency and affinity values are given separately. Unmarked numbers belong to inactive results.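 Rule for the calls: active = Loss of cell signal with fitted half-effect dose at or below twice the top valid tested dose; inconclusive = Poor fit, or flat fit from -70 to -30 percent; inactive = Half-effect above limit, rising signal, or flat within 30 percent.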
# Experiment: HEK293T cell cytotoxicity, dose response, cytotoxicity control for HIV Vif inhibitor project, cherry-picks (AID 652208);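 note: 0% = median neutral control wells and -100% = median staurosporine control wells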
# Details: HEK293T viability, CellTiter-Glo luminescence, 24 h; series mostly up to 26 µM; activity change, negative = cytotoxicity: at the top concentration
row,SMILES,"activity change, negative = cytotoxicity [%]"
1,CCN(CC)c1ccc2cc(C(N)=O)c(=O)oc2c1,3.22
2,CCN1C(=O)c2cccc3c(S(=O)(=O)Nc4ccccc4O)ccc1c23,5.31
3,COc1cccc(NC(=O)c2cc(C(=O)Nc3cccc(OC)c3)n(C)n2)c1,-15.1
4,CCCn1c(=O)c(C(=O)Nc2ncccc2O)c(O)c2ccccc21,4.21
5,CCOc1ccc(NC(=O)CN(C)C(=O)c2cc(S(=O)(=O)N3CCCCC3)ccc2Cl)cc1OCC,9.74
6,COc1ccc(OCCN2CCC(C(=O)NC(c3ccccn3)c3ccccc3OC)CC2)cc1 (stereo not drawn),1.92
7,COc1cc2ccccc2cc1C(=O)Nc1ccc(Cl)cn1,-22.3
8,CCOC(=O)Cc1csc(NC(=O)CSc2nnnn2-c2ccc(CC)cc2)n1,-4.71
9,NCCCCCC(=O)Nc1ccncc1,-9.61
10,COc1ccc(CNC(=O)COC(=O)c2cc(S(=O)(=O)N3CCOCC3)ccc2O)cc1OC,-4.34
11,COc1ccc(NC(=O)Cn2nnc(C(=O)Nc3ccccc3C)c2N)cc1,-3.75
12,O=C(O)c1ccc(S(=O)(=O)c2ccc3c(c2)C(=O)N(c2ccc(Br)cc2)C3=O)cc1,4.72
13,CCCCCCn1c(N(CC)CC)nc2c1c(=O)[nH]c(=O)n2C,-0.206
14,Cc1ccc(-n2nnc3c(=O)n(CC(=O)OCc4ccccc4)cnc32)cc1,-0.069
15,CN(C)C(=O)c1cc(Br)ccc1Cl,10.3
16,CCOC(=O)Nc1ccc(NCc2ccc(F)cc2)nc1N,-5.02
17,CC(C)CCNC(=O)CCc1nnc(COc2ccccc2)o1,-2.04
18,COc1ccc(CC(=O)OCC(=O)Nc2cccc(Br)c2)cc1,4.24
19,CCn1c(SCc2ccc(C(=O)Nc3nccs3)cc2)nnc1-c1ccc(N)cc1,-14.3

row,SMILES,"activity change, negative = cytotoxicity [%]"
1,N#Cc1cc2c(=O)n3ccccc3nc2n(-c2ccccc2Cl)c1=O,-12.7
2,Cc1ccc2c(c1)N(CC(=O)N1CCCCCC1)C(=O)C(C)O2 (stereo not drawn),-2.8
3,O=S(=O)(Nc1nc2ccccc2nc1NCc1ccco1)c1ccc(Cl)cc1,-17.6
4,COc1ccc(NC(=O)c2ccccc2NC(=O)CSc2ccc(C)cc2)cc1,-13.9
5,O=C(CCc1ccccc1)Nc1ccccc1,5.54
6,CC(C)C(NC(=O)c1ccccc1NC(=O)C(C)(C)C)C(=O)N1CCOCC1 (stereo not drawn),5
7,CCCCCCOC(=O)C(C#N)c1nc2ccccc2nc1N1CCOCC1 (stereo not drawn),8.63
8,COc1ccc(CNC(=O)CN2C(=O)NC(c3ccccc3)(c3ccccc3)C2=O)cc1,-6.23
9,CN(C)c1ccc(/C=C2\SC(N3CCCCC3)=NC2=O)cc1,-15.5
10,CC(C)(C)NC(=O)NC(=O)COc1ccccn1,5.18
11,Cc1ccc(CNCCCSc2ncccn2)cc1,-8.7
12,Cc1nc(SCC(=O)N2CCCC2=O)nc(C)c1C,5.18
13,O=C(CCCCn1ccc(=O)[nH]c1=O)Nc1ccc(O)c(C(=O)O)c1,-5.73
14,COc1ccccc1C(C)NC(=O)Cc1ccsc1 (stereo not drawn),5.66
15,CCN(C(=O)COc1ccc(C)cc1OC)c1cccc2ccccc12,-0.891
16,C=CCn1c(O)c(C2=c3ccccc3=NC2=O)s/c1=N/c1nccs1,-12.6
17,CCc1ccc(N2C(=O)/C(=C/c3cccs3)N(CC(=O)OC)C2=S)cc1,-3.31
18,COc1ccc(S(=O)(=O)N2c3cc(Cl)ccc3Oc3nc4ccccc4nc32)cc1,-16
19,O=C(c1ccc2c(c1)OCO2)N(CC1CCCO1)C1(C(=O)NC2CCCC2)CCCCC1 (stereo not drawn),-18.2

# Reference: PubChem BioAssay AID652208 (Broad Institute, 2013)
